Screening data as filed in PubChem.
Most compounds without a hit are left out; they make up all but 1.3% or so of the library.
EPAC2 agonist – EPAC2 (human) agonism | 0.079% of 360,000 active | Q8WZA2 | AID 720711 | Potency, µM (titrated, usually from 154 µM), without a hit: top-dose activation, most hits filed as activators | EPAC2 activation, biochemical qHTS; response scale: 100% = 6.5 mM cAMP response; further: nearly all actives have a fitted effect of over 50% in size
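Setup: EPAC2 100 nM, labeled Rap1B complex 250 nM, free GDP 50 uM. Compound titrations pinned in, brief spin, 5 min room temperature incubation. Kinetic fluorescence read over 30 min, normalized to 6.5 mM cAMP.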
BRCA1 expr up – increases BRCA1 expression; Potency, µM (doses to about 46.1 µM), for the others: at the highest dose activation, actives largely listed as activators; 1.1% of 380,000 active; AID 624202; MCF7-BRCA1-FFLuc reporter, luminescence, 48 h; response scale: scaled: vehicle 0%, 10 µM genistein 100%; further: nearly all actives have a fitted effect of over 80% in size
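Reporter cells (MCF7, BRCA1 promoter-firefly luciferase) received library compounds across a concentration series for 48 h. End-point luminescence was measured and concentration-effect curves derived after normalization.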
EPAC1 agonist – agonists of human EPAC1 | O95398 | EPAC1 agonist qHTS, biochemical assay; response scale: 100% = response to 6.5 mM cAMP | Potency, µM (doses to about 154 µM), inactives show at the top dose activation, usual class: activators | 0.073% of 360,000 active | AID 720707; further: nearly all actives have a fitted effect of over 60% in size
Target sequence (O95398 whole entry, looked up): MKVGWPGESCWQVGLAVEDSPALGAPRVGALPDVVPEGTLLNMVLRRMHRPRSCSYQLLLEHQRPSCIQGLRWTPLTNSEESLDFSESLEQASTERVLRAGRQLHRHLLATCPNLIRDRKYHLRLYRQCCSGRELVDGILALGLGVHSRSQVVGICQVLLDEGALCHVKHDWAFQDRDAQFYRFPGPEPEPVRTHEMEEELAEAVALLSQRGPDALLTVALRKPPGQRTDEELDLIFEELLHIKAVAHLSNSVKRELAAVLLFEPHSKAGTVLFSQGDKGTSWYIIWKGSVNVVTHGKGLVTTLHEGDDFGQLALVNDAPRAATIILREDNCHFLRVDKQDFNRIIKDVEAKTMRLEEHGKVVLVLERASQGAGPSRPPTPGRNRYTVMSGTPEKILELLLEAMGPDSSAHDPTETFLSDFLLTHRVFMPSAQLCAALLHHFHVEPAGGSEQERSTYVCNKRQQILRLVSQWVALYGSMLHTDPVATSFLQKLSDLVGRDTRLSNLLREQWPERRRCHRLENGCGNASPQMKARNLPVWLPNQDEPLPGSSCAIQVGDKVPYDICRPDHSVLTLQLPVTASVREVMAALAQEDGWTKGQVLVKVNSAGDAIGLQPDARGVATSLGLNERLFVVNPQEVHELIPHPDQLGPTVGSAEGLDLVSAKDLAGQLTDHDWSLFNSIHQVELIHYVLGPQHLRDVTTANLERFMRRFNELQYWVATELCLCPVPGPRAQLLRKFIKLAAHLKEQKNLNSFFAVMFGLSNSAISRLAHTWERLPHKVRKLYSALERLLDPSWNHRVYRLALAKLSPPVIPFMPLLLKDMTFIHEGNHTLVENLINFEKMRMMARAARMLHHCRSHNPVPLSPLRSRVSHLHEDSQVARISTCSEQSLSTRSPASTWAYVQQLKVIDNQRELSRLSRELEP
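Normalized to 6.5 mM cAMP, activity reflects EPAC1-catalysed release of BODIPY-GDP from Rap1B, followed kinetically over 30 min at 480 nm excitation, 540 nm emission. Reaction contained 100 nM EPAC1, 250 nM Rap1B-BODIPY-GDP, 50 uM GDP.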
RGS4 inh – inhibitors of human regulator of G protein signaling 4; Transcreener GDP fluorescence polarization, RGS4-accelerated GTP hydrolysis; Potency, µM (doses to about 114 µM), without a hit: at the highest dose activity change, negative = inhibition, most hits filed as inhibitors; 0.039% of 390,000 active; AID 504845; further: on the % scale 0 is the no-effect control and ±100 the full control effect; nearly all actives have a fitted effect of over 75% in size
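MLSMR compounds (23 nl, pin-transferred) preincubated 10 min at room temperature with a 500nM (2x) first reagent, then RGS4 at 900nM (2x) plus Transcreener GDP mix added; fluorescence polarization (620/688 nm) read before and after 90 min at 30 °C.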
EPAC2 antag – blocks human EPAC2 exchange factor; Q8WZA2; EPAC2 GEF exchange of Rap1B-BODIPY-GDP, fluorescence; Potency, µM (titrated, usually from 114 µM), for the others: top-dose activity, negative = inhibition, most hits filed as inhibitors; 0.18% of 360,000 active; further: on the % scale 0 is the no-effect control and ±100 the full control effect; nearly all actives have a fitted effect of over 45% in size
EPAC1 antag – blocks human EPAC1 exchange factor; 0.14% of 360,000 active; Potency, µM (titrated, usually from 115 µM), without a hit: top-dose activity change, negative = inhibition, actives largely listed as inhibitors; EPAC1 GEF assay, Rap1b-BODIPY-GDP exchange fluorescence; O95398; AID 720709;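 further: plate controls were vehicle for no effect and positive control for full effect; nearly all actives have a fitted effect of over 50% in size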
Numbers without * were called inactive; [ ] = another dose, or the depositor's remark. The call rests on the fitted dose curve; in most records, active means well fitted curve in the direction sought with a large enough effect; inconclusive means small, poorly fitted or top-dose-only effect, or another doubt; inactive means no such curve, though single readings can be large; an effect the other way counts as inactive or inconclusive. Potency means the concentration at half of the fitted maximal effect.

What do the screens show for `Cc1ccc(C)c(-n2c3nc(=O)[nH]c(=O)c-3cc3cc([N+](=O)[O-])ccc32)c1`?
EPAC2 agonist: 13.0%; BRCA1 expr up: -74.4%; EPAC1 agonist: 4.4%; RGS4 inh: inconclusive; EPAC2 antag: -14.9%; EPAC1 antag: 56.2µM*

Results for Cc1cc(S(=O)(=O)N2CCN(CC(=O)N(C)Cc3ccccc3)CC2)ccc1Br ?
EPAC2 agonist: 5.0%; BRCA1 expr up: -27.7%; EPAC1 agonist: 63.1µM*; RGS4 inh: -11.5%; EPAC2 antag: -1.6%; EPAC1 antag: -10.6%

What do the screens show for `O=C(CN(Cc1cccs1)C(=O)CCC(=O)Nc1ccccn1)NCc1ccccc1`?
EPAC2 agonist: -2.1%; BRCA1 expr up: -14.7%; EPAC1 agonist: -2.8%; RGS4 inh: -27.6%; EPAC2 antag: 3.6%; EPAC1 antag: -1.2%

Results for Cn1c(SCc2ccccc2F)nnc1-c1ccccn1 ?
EPAC2 agonist: 4.3%; BRCA1 expr up: 11.2µM*; EPAC1 agonist: -2.6%; RGS4 inh: -4.3%; EPAC2 antag: 2.5%; EPAC1 antag: -27.5%

Results for CCCC(=O)Nc1nc2ccc(C(=O)OCC)cc2s1 ?
EPAC2 agonist: 3.7%; BRCA1 expr up: 63.5%; EPAC1 agonist: 1.4%; RGS4 inh: -4.0%; EPAC2 antag: -8.6%; EPAC1 antag: -29.2%

Results for CCCCCCCCCCCCCC(=O)Nc1ccc(/C=C/c2ccnc3ccccc23)cc1 ?
BRCA1 expr up: 1.7%

How did Cc1cccn2c(=O)c3cc(C(=O)NCCCOC(C)C)sc3nc12 do in these assays?
EPAC2 agonist: 4.2%; BRCA1 expr up: -13.6%; EPAC1 agonist: 4.4%; RGS4 inh: 27.1%; EPAC2 antag: -5.0%; EPAC1 antag: -1.3%

Results for CC(=O)Nc1cnc(-c2ccc3c(c2)OCO3)cn1 ?
EPAC2 agonist: 8.8%; BRCA1 expr up: 2.82µM*; EPAC1 agonist: 9.7%; EPAC2 antag: 9.7%; EPAC1 antag: -5.5%

How did Cc1ccc(CNC(=O)CSc2nc3ccccc3c(=O)n2CCCO)cc1 do in these assays?
EPAC2 agonist: 1.8%; BRCA1 expr up: 2.5%; EPAC1 agonist: 7.5%; RGS4 inh: 0.8%; EPAC2 antag: 2.5%; EPAC1 antag: 1.3%

What do the screens show for `Oc1c(Br)cc(Br)cc1/C=N/Nc1ccc(Cl)nn1`?
EPAC2 agonist: 4.1%; BRCA1 expr up: -82.6%; EPAC1 agonist: -8.5%; RGS4 inh: 18.9%; EPAC2 antag: 1.0%; EPAC1 antag: -18.7%

What do the screens show for `O=C(N/N=C1\CCc2ccccc21)c1ccc(O)cc1`?
EPAC2 agonist: 14.7%; BRCA1 expr up: 2µM*; EPAC1 agonist: -3.3%; RGS4 inh: -3.4%; EPAC2 antag: 0.8%; EPAC1 antag: -5.1%

What do the screens show for `COc1cccc(N/C=C/c2onc(C)c2[N+](=O)[O-])c1`?
EPAC2 agonist: -0.7%; BRCA1 expr up: 3.98µM*; EPAC1 agonist: 3.3%; RGS4 inh: -25.5%; EPAC2 antag: 2.9%; EPAC1 antag: 6.1%

Results for Nc1cc(N)nc(SCCOc2ccccc2)n1 ?
EPAC2 agonist: 12.7%; BRCA1 expr up: 12.6µM*; EPAC1 agonist: 15.6%; RGS4 inh: 10.6%; EPAC2 antag: -7.3%; EPAC1 antag: -18.6%

Results for Cc1cccc(C)c1OCc1nc2ccccc2[nH]1 ?
EPAC2 agonist: -1.2%; BRCA1 expr up: -3.1%; EPAC1 agonist: 4.8%; RGS4 inh: 27.3%; EPAC2 antag: -7.9%; EPAC1 antag: -21.1%

Results for Clc1ncccc1-c1nnn(-c2ccccc2Br)n1 ?
EPAC2 agonist: 8.5%; BRCA1 expr up: inconclusive; EPAC1 agonist: -4.1%; RGS4 inh: -3.5%; EPAC2 antag: inconclusive; EPAC1 antag: -17.4%

Results for CCN(CC(=O)Nc1cc(Cl)ccc1C)C(=O)CCOc1ccccc1C ?
EPAC2 agonist: 12.2%; BRCA1 expr up: -14.7%; EPAC1 agonist: -9.5%; RGS4 inh: -6.5%; EPAC2 antag: -13.5%; EPAC1 antag: -5.2%

How did O=C(NNC(=O)c1ccccc1Cl)c1ccc2c(c1)OCCO2 do in these assays?
EPAC2 agonist: 7.4%; BRCA1 expr up: 7.08µM*; EPAC1 agonist: 7.5%; RGS4 inh: -23.2%; EPAC2 antag: 8.9%; EPAC1 antag: -15.8%

Results for O=C(OCC(=O)N1CCCCC1)c1c[nH]c2ccccc12 ?
EPAC2 agonist: 7.7%; BRCA1 expr up: 6.31µM*; EPAC1 agonist: 10.1%; RGS4 inh: 7.5%; EPAC2 antag: -4.6%; EPAC1 antag: -5.0%

How did Cn1c(SCc2ccccc2)nnc1-c1cccs1 do in these assays?
EPAC2 agonist: -0.9%; BRCA1 expr up: inconclusive; EPAC1 agonist: 0.0%; RGS4 inh: -15.8%; EPAC2 antag: 0.3%; EPAC1 antag: -4.9%

How did O=C(CN1C(=O)CCC1=O)c1ccc(-c2ccccc2)cc1 do in these assays?
EPAC2 agonist: 1.0%; BRCA1 expr up: 12.6µM*; EPAC1 agonist: 1.2%; RGS4 inh: -28.6%; EPAC2 antag: 20.4%; EPAC1 antag: 10.8%

Results for COc1ccc2c(C)c(CCC(=O)NCCCN3CCCC3=O)c(=O)oc2c1C ?
EPAC2 agonist: 1.3%; BRCA1 expr up: 6.1%; EPAC1 agonist: -15.6%; RGS4 inh: -11.4%; EPAC2 antag: -6.9%; EPAC1 antag: 18.8%

What do the screens show for `CN(CC(=O)Nc1cccc(F)c1)C(=O)CCCNC(=O)c1ccc(Cl)cc1`?
EPAC2 agonist: 5.1%; BRCA1 expr up: 11.2µM*; EPAC1 agonist: 5.7%; RGS4 inh: 8.7%; EPAC2 antag: -4.9%; EPAC1 antag: -1.4%

How did Clc1ccc(CCNc2ncnc3nc[nH]c23)cc1 do in these assays?
EPAC2 agonist: 12.3%; BRCA1 expr up: inconclusive; EPAC1 agonist: -10.4%; RGS4 inh: -5.5%; EPAC2 antag: -9.0%; EPAC1 antag: -11.1%

What do the screens show for `CC(=O)Oc1ccc(/C=N/NC(=S)Nc2ccccc2)cc1`?
EPAC2 agonist: 2.5%; BRCA1 expr up: 11.2µM*; EPAC1 agonist: -0.8%; RGS4 inh: -18.9%; EPAC2 antag: 16.9%; EPAC1 antag: 11.0%

What do the screens show for `O=C(CSc1nc2ccc(NC(=O)C3CCCCC3)cc2s1)NCC1CCCO1` (configuration not stated)?
EPAC2 agonist: 2.3%; BRCA1 expr up: 1.3%; EPAC1 agonist: 3.5%; RGS4 inh: -14.9%; EPAC2 antag: -8.4%; EPAC1 antag: -8.5%
